PfHsp90 yeast 2 = growth inhibition of PfHsp90-expressing yeast, primary screen, antimalarial PfHsp90 inhibitor project, S. cerevisiae, BacTiter-Glo luminescence, single point, set 2; actives 0.32% (n = 310,000); BacTiter-Glo ATP, 48 h; yeast lacking PDR1 and PDR3 efflux regulators; inhibition, % at 9.4 µM;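 active means every replicate shows inhibition above about 80%, whatever the replicate mean, limit read from the data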;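 further: 0% = DMSO neutral controls and 100% = 20 µM radicicol positive controls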
SKKanGAS inh = S. pyogenes SKKanGAS growth inhibitors in kanamycin, primary screen, streptokinase expression inhibitor project, SKKanGAS strain, BacTiter-Glo luminescence; AID 1662, 2009; actives 1.3% (n = 300,000); 6 h; inhibition, % at 7.5 µM;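 active means mean replicate score, as percent of positive control median, at least 50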;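 further: strain carries kanamycin resistance gene driven by streptokinase promoter and grows in 40 µg/ml kanamycin; loss of luminescence reflects streptokinase promoter inhibition or plain growth inhibition; 0% = median of DMSO wells and 100% = positive control at its reference dose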
tim10-1 inh = growth inhibitors of tim10-1 mutant yeast, primary screen, luminescence, uHTS; S. cerevisiae tim10-1 ts strain growth, BacTiter-Glo, 24 h; inhibition, % at 20 µM; AID 463190, 2010; actives 2.2% (n = 330,000);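 active means inhibition of at least 40%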;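 further: mutant grown at 25 °C; 0% = DMSO wells with yeast and 100% = wells holding no yeast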
NLRP3 yeast inh = NALP3 inflammasome inhibitors in reconstituted yeast, primary screen, luminescence, uHTS | Yeast reconstituted NLRP3/ASC/caspase-1, beta-gal luminescence, 24 h | inhibition, % at 10 µM | actives 0.39% (n = 330,000);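 active means inhibition of 50% or more; inactive means inhibition below 50%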;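 further: plate controls were induced DMSO wells for no effect and uninduced yeast grown without galactose for full effect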
TIM10 inh = growth inhibitors of isogenic TIM10 control yeast, primary screen, counter-screen for tim10-1 yeast inhibitor project, luminescence, uHTS | actives 1.4% (n = 330,000) | AID 463195, 2010 | S. cerevisiae TIM10 strain growth, BacTiter-Glo luminescence, 24 h | inhibition, % at 10 µM;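 active means inhibition of 40% or more at the single tested concentration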;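 further: wild-type TIM10 isogenic control strain grown at permissive 25 °C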
tim23-1 inh = growth inhibitors of tim23-1 mutant yeast, primary screen, luminescence, uHTS | S. cerevisiae tim23-1 growth, BacTiter-Glo luminescence, 24 h | inhibition, % at 20 µM | actives 1.3% (n = 330,000);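 active means growth inhibition of the mutant yeast at or above 50%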;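 further: temperature-sensitive mutant grown at 25 °C; plate controls were DMSO-treated mutant yeast for no effect and medium wells lacking yeast for full effect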
tim10-1 conf = growth inhibitors of tim10-1 mutant yeast, confirmation, single concentration, luminescence, S. cerevisiae; shares compounds with tim10-1 inh; S. cerevisiae tim10-1 ts strain growth, BacTiter-Glo, 24 h; inhibition, % at 20 µM; actives 56% (n = 7,400); AID 463213, 2010;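 active means inhibition of yeast growth at or above a set limit in either of two repeat tests at 20 µM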;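 further: tim10-1 mutant grown at permissive 25 °C to find synthetic lethal compounds; 0% = DMSO yeast wells and 100% = medium wells without yeast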
TIM10 conf = growth inhibitors of wild-type TIM10 yeast, confirmation, counter-screen for tim10-1 synthetic lethality project, single concentration, luminescence, S. cerevisiae; shares compounds with TIM10 inh; S. cerevisiae tim10 strain growth, BacTiter-Glo luminescence, 24 h; inhibition, % at 10 µM; actives 63% (n = 4,600); AID 463215, 2010;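 active means inhibition of yeast growth at or above a set limit in either of two replicates at 10 µM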;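 further: this counterscreen used the strain with wild-type TIM10; 0% = yeast with DMSO and 100% = medium wells lacking yeast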
tim23-1 conf = tim23-1 mutant yeast growth inhibitors, confirmation, luminescence, single concentration; shares compounds with tim23-1 inh; S. cerevisiae tim23-1 growth, BacTiter-Glo luminescence, 24 h; actives 83% (n = 4,400); inhibition, % at 20 µM;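 active means inhibition above about 39% in either of two replicate wells at 20 µM, limit read from the data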;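 further: temperature-sensitive tim23-1 mutant grown at 25 °C; 0% = DMSO wells with yeast and 100% = medium wells without yeast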
The depositor's hits bear a star; x = no result given. Compounds with a hit are over-represented: about 4.6% of the library has one in this group of screens.

SMILES	PfHsp90 yeast 2	SKKanGAS inh	tim10-1 inh	NLRP3 yeast inh	TIM10 inh	tim23-1 inh	tim10-1 conf	tim23-1 conf	others
O=C(CCOc1ccccc1)Nc1ccccc1F	34.4	-0.7	15.3	25.5	11.5	11.2	x	x
CCCn1c(N)c(C(=O)CSc2nnc(Cc3cccs3)n2C2CC2)c(=O)n(C)c1=O	-9.5	x	3.0	11.1	-2.9	-1.9	x	x
Cn1c(-c2ccc(F)cc2)cnc1NCc1cc2c(cc1[N+](=O)[O-])OCO2	-22.8	1.4	8.7	14.1	-14.5	-13.6	x	x
Cc1ccc(NC(=O)c2cccc(-n3cnnn3)c2)cc1Cl	9.5	x	1.5	12.3	-0.8	-6.5	x	x
O=C(Oc1c(Cl)cc(Cl)c2cccnc12)c1cccc([N+](=O)[O-])c1	107.0*	88.3*	50.7*	43.8	50.5*	62.6*	27.5	72.6*	TIM10 conf=-26.6
Cc1ccccc1NC(=O)/C(C#N)=C/c1ccccc1C(F)(F)F	-14.9	-1.9	58.3*	17.8	55.9*	56.0*	56.5*	58.0*	TIM10 conf=4.7
CCOc1ccc(Cn2c(=O)sc3ccccc32)cc1OC	-25.1	-7.5	-1.1	10.5	-16.4	12.1	x	x
COc1ccc(/C=C/C(=O)c2ccc([N+](=O)[O-])o2)cc1	14.9	29.8	45.3*	5.5	70.1*	78.6*	16.4	-4.0	TIM10 conf=79.2*
O=[N+]([O-])/C=C/c1cn(Cc2ccc(F)cc2)c2ccccc12	x	3.7	72.5*	-1.3	69.3*	65.5*	66.0*	71.3*	TIM10 conf=73.9*
O=C(OCc1cccc(C(F)(F)F)c1)c1cc(S(=O)(=O)N2CCOCC2)ccc1F	-22.3	-2.6	32.9	19.1	-8.8	31.4	x	x
Cc1ccc(NC(=O)C(C)c2ccc([N+](=O)[O-])cc2)cc1Cl (stereo not drawn)	-14.3	-5.6	57.9*	11.6	58.7*	51.4*	59.2*	60.8*	TIM10 conf=48.4*
Cc1ccc(SCC(=O)Nc2ccc(S(N)(=O)=O)cc2)cc1	3.5	16.2	-2.3	3.3	7.0	10.0	x	x
COc1cccc(-c2nc(NC(C)C)c3ccccc3n2)c1O	x	4.9	56.9*	7.2	26.6	54.8*	45.3*	51.5*
CNC(=S)/N=C/NOCc1ccc(Cl)cc1Cl	-34.0	-1.2	65.8*	19.5	50.7*	58.3*	46.8*	66.5*	TIM10 conf=61.7*
O=C(/C=C/c1ccco1)NC(=S)Nc1ccccc1N1CCOCC1	x	-5.0	50.0*	15.8	42.9*	55.5*	26.8	48.3*	TIM10 conf=50.7*
C/C(=N\n1cnnc1)c1ccc(C#N)cc1	-21.6	14.8	12.6	19.8	-10.4	-14.1	x	x
Cc1cc(=O)oc2cc(OCC3CC(c4ccc(Cl)cc4)=NO3)ccc12 (stereo not drawn)	14.8	-1.4	17.0	36.2	8.9	18.0	x	x
CC(=O)Nc1ccc(S(=O)(=O)NC2CC3CCC2C3)cc1 (stereo not drawn)	1.6	-2.6	6.6	12.1	-5.8	13.5	x	x
CC(O)[C@H]1CNC(=O)C(=O)N1CCC12CC3CC(CC(C3)C1)C2 (stereo partly drawn)	14.2	4.4	1.9	5.2	7.0	1.0	x	x
CCOC(=O)c1sc(NC(=S)NC(=O)C2CC2)cc1C	-20.3	-2.6	17.1	8.8	7.7	14.4	x	x
CC(C)(C)c1ccc(CN2N=Nc3ccccc3S2(=O)=O)cc1	5.5	3.7	71.6*	10.9	59.7*	62.8*	64.3*	27.8	TIM10 conf=-1.1

Assay outcomes deposited in PubChem BioAssay by several laboratories.
